Results filed as inconclusive are left out. A call without a number means that no potency is given here. Calls of active or inactive are those of the source. Unless noted, the call rests on the fitted dose curve. Positions of bridges follow the written chain, without caps; N, C: chain ends. Non-standard residues stand in square brackets, D forms with d. Residues, ends and D or L forms follow the SMILES beside them. ξ: configuration not given here. *: point of attachment. d(aThr) = C[C@@H](O)[C@@H](N)C(=O)O; ξThr(3R) = C[C@@H](O)C(N)C(=O)O; X3 = CC[C@@H](C)CCCCC(=O)*; dDab = NCC[C@@H](N)C(=O)O
Assay: qHTS assay for small molecule disruptors of the mitochondrial membrane potential - cell viability (AID 720634); further: nearly all actives have a fitted effect of over 20% in size
Conditions: HepG2 viability, ATP luminescence (CellTiter-Glo), 1 h; series mostly up to 83.2 µM
How it was run: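 HepG2 cells seeded overnight at 37 C, then exposed to compound or DMSO for 1 hr at 37 C, 5% CO2. m-MPI dye added, then CellTiter-Glo for 30 min at room temperature; viability read as ATP luminescence.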
Potency means the concentration at half of the fitted maximal effect.

Compound | Potency
CSc1nc2cc(Oc3cccc(Cl)c3Cl)c(Cl)cc2[nH]1 | 2.11 µM (active)
Cc1ccc(S(=O)(=O)NC(=O)N[C@@H](C)Cc2ccccc2)cc1 | inactive
CC[C@@H](C)CCCCC(=O)N[C@H](CCN)C(=O)N[C@@H](C(=O)N[C@H](CCN)C(=O)N[C@@H]1CCNC(=O)C([C@@H](C)O)NC(=O)[C@@H](CCN)NC(=O)[C@@H](CCN)NC(=O)[C@@H](CC(C)C)NC(=O)[C@@H](Cc2ccccc2)NC(=O)[C@@H](CCN)NC1=O)[C@@H](C)O (stereo partly drawn) (X3-[dDab][d(aThr)][dDab][dDab][dDab][dF][dL][dDab][dDab][ξThr(3R)]; lactam 4-C) | inactive
COC(=O)C1=C(C)NC(C)=C(C(=O)O[C@H]2CCN(Cc3ccccc3)C2)[C@H]1c1cccc([N+](=O)[O-])c1 | inactive
CCC(=O)O[C@@H]1CC(=O)O[C@H](C)C/C=C/C=C/[C@H](O)[C@H](C)C[C@H](CC=O)[C@H](O[C@@H]2O[C@H](C)[C@@H](O[C@H]3C[C@@](C)(O)[C@@H](OC(=O)CC)[C@H](C)O3)[C@H](N(C)C)[C@H]2O)[C@H]1OC | inactive
O=C(Nc1ccc(/C=C/c2ccc(NC(=O)c3cc(S(=O)(=O)O)c4cccnc4c3O)cc2S(=O)(=O)O)c(S(=O)(=O)O)c1)c1cc(S(=O)(=O)O)c2cccnc2c1O | inactive
O=C(O)CN(CC(=O)O)CC1=CC2C(=CC1=O)Oc1cc(O)c(CN(CC(=O)O)CC(=O)O)cc1C21OC(=O)c2ccccc21 (stereo not given) | inactive
NC(N)=NCC1COc2ccccc2O1 (stereo not given) | inactive
CC[C@]1(O)CC2CN(CCc3c([nH]c4ccccc34)[C@@](C(=O)OC)(c3cc4c(cc3OC)N(C)[C@H]3[C@@](O)(C(N)=O)[C@H](O)[C@]5(CC)C=CCN6CC[C@]43[C@@H]65)C2)C1 (stereo not given in full) | inactive
NC(=O)C[C@@H](N)C(=O)O | inactive
CN=C(NC)NCc1ccccc1 | inactive
CN(CCO)CC(O)Cn1cnc2c1c(=O)n(C)c(=O)n2C (stereo not given) (tested in a mixture with another compound) | inactive
COc1ccccc1N1CCN(CCCC(=O)c2ccc(F)cc2)CC1 | inactive
CN[C@@H]1[C@@H](O)[C@@H](O[C@@H]2[C@@H](O)[C@H](OC3OC(CN)=CCC3N)[C@@H](N)C[C@H]2N)OC[C@]1(C)O (stereo not given in full) | inactive
c1ccc2cc(C3=NCCN3)ccc2c1 | inactive
CCC(=O)OCC(=O)[C@@]1(OC(=O)CC)[C@@H](C)C[C@H]2[C@@H]3CCC4=CC(=O)C=C[C@]4(C)[C@@]3(F)[C@@H](O)C[C@@]21C | inactive
C#C[C@]1(O)CC[C@H]2[C@@H]3CCC4=C(CCC(=O)C4)[C@H]3CC[C@@]21C | inactive
NCCC(=O)[N-][C@@H](Cc1cnc[nH]1)C(=O)O.[Zn] | inactive
O=C(O)c1cc(N=Nc2ccc(O)c(C(=O)O)c2)ccc1O | inactive
O=C(O)c1c(Cl)c(Cl)c(Cl)c(Cl)c1-c1c2cc(I)c(=O)c(I)c-2oc2c(I)c(O)c(I)cc12 | inactive
CCC[C@@H]1C[C@@H](C(=O)N[C@@H]([C@H]2O[C@H](SC)[C@H](O)[C@@H](O)[C@H]2O)[C@H](C)Cl)N(C)C1 | inactive
CC(C)N=c1cc2n(-c3ccc(Cl)cc3)c3ccccc3nc-2cc1Nc1ccc(Cl)cc1 | inactive
C[C@@H]1CCC2[C@@H](C)[C@@H](O)O[C@@H]3O[C@@]4(C)CC[C@@H]1[C@@]23OO4 (stereo not given in full) | inactive
CC(=O)N[C@@H](C=O)[C@@H](O)[C@H](O)[C@H](O)CO | inactive
CCOC(=O)C1=C(COCCN)NC(C)=C(C(=O)OC)C1c1ccccc1Cl (stereo not given) | inactive
CCOC(=O)[C@@H](N)CS | inactive
CC[C@@H]1/C=C(\C)C[C@H](C)C[C@H](OC)[C@H]2O[C@@](O)(C(=O)C(=O)N3CCCC[C@H]3C(=O)O[C@H](/C(C)=C/[C@@H]3CC[C@@H](Cl)[C@H](OC)C3)[C@H](C)[C@@H](O)CC1=O)[C@H](C)C[C@@H]2OC | inactive
CCCCCCCCCCCCCCCC(=O)O[C@@H]1CC(C)=C(/C=C/C(C)=C/C=C/C(C)=C/C=C/C=C(C)/C=C/C=C(C)/C=C/C2=C(C)C[C@@H](OC(=O)CCCCCCCCCCCCCCC)CC2(C)C)C(C)(C)C1 | inactive
CCCCCCC(=O)O[C@H]1CC[C@H]2[C@@H]3CCc4cc(O)ccc4[C@H]3CC[C@]12C | inactive
C=C1C(=C/C=C2\CCC[C@]3(C)[C@@H]([C@H](C)/C=C/[C@H](C)C(C)C)CC[C@@H]23)C[C@@H](O)C[C@@H]1O | inactive

Assay: qHTS assay for small molecule disruptors of the mitochondrial membrane potential (AID 720635; active means well fitted inhibition curve with a large enough effect in the signal ratio in the repeat runs; the % refers to the signal ratio)
Conditions: HepG2 mitochondrial membrane potential, Mito-MPS dye ratio; series mostly up to 83.2 µM
How it was run: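 Mitochondrial membrane potential tracked with Mito-MPS dye, red aggregates (ex 540/em 590 nm) against green monomers (ex 490/em 535 nm). Compound treatment 1 hr at 37C, dye 30 min in HepG2.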

Compound | Potency
CSc1nc2cc(Oc3cccc(Cl)c3Cl)c(Cl)cc2[nH]1 | 1.68 µM (active)
Cc1ccc(S(=O)(=O)NC(=O)N[C@@H](C)Cc2ccccc2)cc1 | inactive
CC[C@@H](C)CCCCC(=O)N[C@H](CCN)C(=O)N[C@@H](C(=O)N[C@H](CCN)C(=O)N[C@@H]1CCNC(=O)C([C@@H](C)O)NC(=O)[C@@H](CCN)NC(=O)[C@@H](CCN)NC(=O)[C@@H](CC(C)C)NC(=O)[C@@H](Cc2ccccc2)NC(=O)[C@@H](CCN)NC1=O)[C@@H](C)O (stereo partly drawn) (X3-[dDab][d(aThr)][dDab][dDab][dDab][dF][dL][dDab][dDab][ξThr(3R)]; lactam 4-C) | inactive
CCCCCCCCCCCCCCCCOCCOCCOCCOCCOCCOCCOCCOCCOCCOCCOCCOCCOCCOCCOCCOCCOCCOCCOCCOCCO | 23.7 µM (active)
CCC(=O)O[C@@H]1CC(=O)O[C@H](C)C/C=C/C=C/[C@H](O)[C@H](C)C[C@H](CC=O)[C@H](O[C@@H]2O[C@H](C)[C@@H](O[C@H]3C[C@@](C)(O)[C@@H](OC(=O)CC)[C@H](C)O3)[C@H](N(C)C)[C@H]2O)[C@H]1OC | inactive
C[C@]12C=CC(=O)N[C@@H]1CC[C@@H]1[C@@H]2CC[C@]2(C)[C@@H](C(=O)Nc3cc(C(F)(F)F)ccc3C(F)(F)F)CC[C@@H]12 | 0.944 µM (active)
NC(N)=NCC1COc2ccccc2O1 (stereo not given) | inactive
CC[C@]1(O)CC2CN(CCc3c([nH]c4ccccc34)[C@@](C(=O)OC)(c3cc4c(cc3OC)N(C)[C@H]3[C@@](O)(C(N)=O)[C@H](O)[C@]5(CC)C=CCN6CC[C@]43[C@@H]65)C2)C1 (stereo not given in full) | 10.6 µM (active)
CN=C(NC)NCc1ccccc1 | inactive
CN(CCO)CC(O)Cn1cnc2c1c(=O)n(C)c(=O)n2C (stereo not given) (tested in a mixture with another compound) | inactive
CN[C@@H]1[C@@H](O)[C@@H](O[C@@H]2[C@@H](O)[C@H](OC3OC(CN)=CCC3N)[C@@H](N)C[C@H]2N)OC[C@]1(C)O (stereo not given in full) | inactive
c1ccc2cc(C3=NCCN3)ccc2c1 | inactive
O=C(OC[C@H]1O[C@](O)(COC(=O)c2cccnc2)[C@@H](OC(=O)c2cccnc2)[C@@H]1OC(=O)c1cccnc1)c1cccnc1 | inactive
CCC(=O)OCC(=O)[C@@]1(OC(=O)CC)[C@@H](C)C[C@H]2[C@@H]3CCC4=CC(=O)C=C[C@]4(C)[C@@]3(F)[C@@H](O)C[C@@]21C | 23.7 µM (active)
OCC(S)CS (stereo not given) | inactive
CCCCCc1ccc(C)cc1O | 10.6 µM (active)
NCCC(=O)[N-][C@@H](Cc1cnc[nH]1)C(=O)O.[Zn] | inactive
O=C(O)c1cc(N=Nc2ccc(O)c(C(=O)O)c2)ccc1O | inactive
CCC[C@@H]1C[C@@H](C(=O)N[C@@H]([C@H]2O[C@H](SC)[C@H](O)[C@@H](O)[C@H]2O)[C@H](C)Cl)N(C)C1 | inactive
C[C@@H]1CCC2[C@@H](C)[C@@H](O)O[C@@H]3O[C@@]4(C)CC[C@@H]1[C@@]23OO4 (stereo not given in full) | inactive
CC(=O)N[C@@H](C=O)[C@@H](O)[C@H](O)[C@H](O)CO | inactive
CCOC(=O)[C@@H](N)CS | inactive
CCCCCCCCCCCCCCCC(=O)O[C@@H]1CC(C)=C(/C=C/C(C)=C/C=C/C(C)=C/C=C/C=C(C)/C=C/C=C(C)/C=C/C2=C(C)C[C@@H](OC(=O)CCCCCCCCCCCCCCC)CC2(C)C)C(C)(C)C1 | inactive
CCCCCCC(=O)O[C@H]1CC[C@H]2[C@@H]3CCc4cc(O)ccc4[C@H]3CC[C@]12C | 11.9 µM (active)
CN=C1C=CC(=C(c2ccc(N(C)C)cc2)c2ccc(N(C)C)cc2)C=C1 | 0.0441 µM (active)

Reference: PubChem BioAssay (Tox21)
